# BAZ2B inh: BAZ2B (human) inhibition; Q9UIF8; AlphaScreen BAZ2B-H3K14Ac peptide displacement; Potency, µM (top dose mostly 114 µM), for the others: top-dose activity change, negative = inhibition, most hits filed as inhibitors; 360,000 tested, 4.4% active; also: potency is read from the fitted curve at half-maximal effect; % is scaled to controls: 0 for no effect and ±100 for the full control effect; nearly all actives have a fitted effect of over 60% in size
#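 AlphaScreen luminescence quantifies BAZ2B engagement of H3K14Ac peptide; the protein and biotinylated peptide are both at 50 nM final, buffer PBS pH 7.4 with 0.01% Tween-20, all steps at room temperature.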
# CtBP-E1A inh: CtBP/E1A binding inhibition. AlphaScreen GST-E1A/His-CtBP binding, 1536-well; active compounds read low. activity change, % (concentration not given with the values). 340,000 tested, 0.49% active. AID 651724; in the data active = activity change below about -65%; inconclusive = mostly about -30% to -63%; also: % is scaled to controls: 0 for no effect and ±100 for the full control effect
#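 Protein mix (5X: 125 nM each GST-E1A, His-CtBP) was incubated with pinned compound 2 h at 37 deg C in dark, in 50 mM Tris pH 8.0 buffer with 300 mM NaCl. Glutathione donor and nickel acceptor beads followed; AlphaScreen signal read after 1 h.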
# Six1-Eya2 blk: Six1/Eya2 interaction inhibition | activity change, % (concentration not given with the values) | 360,000 tested, 0.56% active | AID 651725 | AlphaScreen GST-Six1/His-Eya2 binding, biochemical; active compounds read low; in the data active = activity change below about -65%; inconclusive = mostly about -30% to -63%; also: % is scaled to controls: 0 for no effect and ±100 for the full control effect
#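 Six1/Eya2 binding was read as AlphaScreen signal after compounds were pinned into GST-Six1 plus His-tagged Eya2 (5X stock 250/500 nM) in pH 8.0 Tris/NaCl/TCEP buffer, beads added, then incubated 1 h, 37 C, dark.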
# HP1b binding inh: blocks HP1-beta chromodomain binding to methylated histone tails; P83916; AlphaScreen HP1-beta / biotin-H3K9me3 peptide binding; Potency, µM (top dose mostly 114 µM), for the others: at the highest dose activity change, negative = inhibition, most hits filed as inhibitors; 390,000 tested, 0.56% active; AID 540317; also: potency is read from the fitted curve at half-maximal effect; nearly all actives have a fitted effect of over 70% in size
# Target sequence (P83916 whole entry, looked up): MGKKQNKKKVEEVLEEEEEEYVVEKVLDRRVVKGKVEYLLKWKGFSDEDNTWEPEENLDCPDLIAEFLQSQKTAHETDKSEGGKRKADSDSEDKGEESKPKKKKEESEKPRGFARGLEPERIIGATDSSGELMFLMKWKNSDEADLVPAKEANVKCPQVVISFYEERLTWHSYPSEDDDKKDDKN
#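 AlphaScreen: HP1-beta (50 nM) preformed 30 min with biotin-H3(1-18)K9me3 peptide (50 nM) in PBS pH 7.4, 0.01% Tween-20. Compound added for 30 min at RT, then streptavidin donor/nickel chelate acceptor beads (10 ug/mL) for 30 min.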
# G9a inh: blocks human histone lysine methyltransferase G9a | Q96KQ7 | G9a H3K9 monomethylation, AlphaScreen, 2 h | Potency, µM (highest dose often 102 µM), without a hit: at the top dose activity, negative = inhibition, actives largely listed as inhibitors | 350,000 tested, 8.8% active | AID 504332; also: potency is read from the fitted curve at half-maximal effect; % is scaled to controls: 0 for no effect and ±100 for the full control effect; nearly all actives have a fitted effect of over 75% in size
# Target sequence (Q96KQ7 913-1193 limits assumed): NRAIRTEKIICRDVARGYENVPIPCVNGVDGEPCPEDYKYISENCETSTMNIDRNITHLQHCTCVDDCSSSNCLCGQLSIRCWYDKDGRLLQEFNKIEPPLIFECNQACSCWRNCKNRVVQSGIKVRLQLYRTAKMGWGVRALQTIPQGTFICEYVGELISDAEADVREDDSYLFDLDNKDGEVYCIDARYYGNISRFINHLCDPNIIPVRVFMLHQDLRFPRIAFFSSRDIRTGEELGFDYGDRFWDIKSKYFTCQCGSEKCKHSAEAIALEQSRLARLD
#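 Methyltransferase reactions run at room temperature for 2 h (20 nM enzyme, 500 nM biotin-H3K9 peptide, 20 uM SAM) after a 15 min compound preincubation; product detected by AlphaScreen beads and anti-H3K9me1 antibody.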
# JMJD2A Tudor: blocks the human JMJD2A Tudor domain. 390,000 tested, 4.4% active. Potency, µM (doses to about 114 µM), for inactives: at the top dose activity change, negative = inhibition, most hits filed as inhibitors. AlphaScreen JMJD2A-Tudor / H3K4me3 peptide binding. O75164; also: potency is read from the fitted curve at half-maximal effect; % is scaled to controls: 0 for no effect and ±100 for the full control effect; nearly all actives have a fitted effect of over 50% in size
# * = called active by the depositor; u = inconclusive; x = no result shown; ! = a repeat was not active; [ ] = remark or other dose. This is a sample that favours compounds with a hit; in the whole collection about 10% have one here. Unless noted, calls follow the shape of the dose curve; as a rule, active = well fitted inhibition curve with a large enough effect; inconclusive = small, poorly fitted or top-dose-only effect; inactive = no such curve, though single readings can be large or run the other way.
SMILES,BAZ2B inh,CtBP-E1A inh,Six1-Eya2 blk,HP1b binding inh,G9a inh,JMJD2A Tudor
C[n+]1cc(P(=S)(c2ccccc2)c2ccccc2)n2ccccc21,x,x,x,x,x,10.9%
CC(=O)N1CCN(Cc2ccc(Cl)nc2)CC1,-3.5%,6.5,3.3,16.2%,-43.5%[2.33 µM],0.7%
CCn1c(NN=O)nc2ccccc21,56.2µM*,u,u,-20.5%,u,89.1µM*
Cc1nn(CCC#N)c2c1P(=S)(N1CCCC1)OC(c1ccc(F)cc1)=N2 (configuration not stated),u,4.7,0.6,14.1µM*,15.8µM*,u
CCOc1ccc(-c2nc3ccc(-c4nc5ccc(N6CCN(C)CC6)cc5[nH]4)cc3[nH]2)cc1,x,x,x,x,12.6µM*,x
COC1=CC2C3Cc4ccc(OC)c(O)c4[C@]2(CCN3C)CC1=O (some centres not stated),x,x,x,x,-39.1%[2.33 µM],x
Cc1c(C=C2C(=O)N(C)C(=S)N(C)C2=O)c2ccccc2n1CC(=O)NCC1CCCO1 (configuration not stated),u,-8.0,-11.9,-5.0%,14.1µM*,-27.4%
CCCCN1C(=O)NC(=O)/C(=C/c2cnc(SC)nc2)C1=O,-34.2%,3.5,3.3,-21.8%,10µM*,u
Clc1cncc(N2CCNCC2)n1,x,x,x,x,18.9%[59 µM],x
COc1ccccc1N1CCN(Cc2cccc(Br)c2)CC1,50.1µM*,-0.5,-11.7,u,11.2µM*,12.6µM*
COc1ccccc1N1C(=O)NC(=O)/C(=C/c2ccc([N+](=O)[O-])s2)C1=O,35.5µM*,-25.8,u,u,8.91µM*,56.2µM*
Cc1ccc(N2C(=O)NC(=O)/C(=C\C=C\c3ccco3)C2=O)cc1C,44.7µM*,11.2,-15.1,u,10µM*,u
CCn1c(-c2nn(-c3ccccc3)ccc2=O)n[nH]c1=S,u,0.0,8.8,41.4%,-125.6%[59 µM],u
N[C@@H](Cc1cc(I)c(O)c(I)c1)C(=O)O,7.4%,-26.5,-23.6,u,6.31µM*!,11.2µM*
CN1CCC2(CC1)N=C(c1ccc(F)cc1)C(=S)N2,-1.3%,3.5,-21.9,u,25.1µM*,31.6µM*
[Cl-].[Cl-].[Hg+2],x,x,x,x,1.26µM*,x
CCCCCl,x,x,x,x,28.5%[59 µM],x
CC(C)CNC(=O)c1c(N)n(Cc2ccco2)c2nc3ccccc3nc12,21.2%,11.1,8.5,50.2%,44.7µM*,-7.2%
Cc1nn(-c2ccccc2)c(Cl)c1/C=N\NC(=O)c1cnccn1,-1.7%,7.0,-1.2,45.1%,24.0%,-10.7%
O=C(Nc1ccccc1)N1CC[C@@]2(CCCNC2)C1,x,x,x,x,-1.6%[12.7 µM],x
c1cc(CN2CCCC3(CCNCC3)C2)ccn1,x,x,x,x,-8.7%[12.7 µM],x
COc1cccc(N2C(=O)NC(=O)/C(=C/c3ccc4c(c3)Cc3ccccc3-4)C2=O)c1,44.7µM*,0.0,8.2,43.0%,7.08µM*,56.2µM*
C=CCn1c(C2CC2)n[nH]c1=S,-23.8%,x,4.9,40.1%,44.7µM*,u
Cc1c(N=Cc2c(O)n(CCc3ccccc3)c(=O)[nH]c2=O)c(=O)n(-c2ccccc2)n1C,6.0%,-9.1,-25.9,13.3%,-18.2%[59 µM],-21.9%
Cc1cccnc1NC1=NCC(C)S1 (configuration not stated),0.0%,4.6,0.5,40.1%,3.98µM*,-14.4%[11.4 µM]
Cc1cc(C(=O)O)oc(=O)c1,-11.5%,1.6,6.1,7.6%,u,-11.7%
